A selection: hits, their analogues and other compounds. The true share with any hit is near 2.4%.
PGK inhibitor: T. brucei PGK inhibition. P07378. PGK/GAPDH coupled, Kinase-Glo luminescence, 60 min. Potency, µM (titrated, usually from 57.5 µM), actives largely listed as inhibitors. 380,000 tested, 0.043% active. AID 602233; also: nearly all actives have a fitted effect of over 60% in size
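Recombinant glycosomal PGK reaction used 1,3-bisphosphoglycerate generated in-well by GAPDH (100nM final) in 100mM TEA pH 7.6, 5mM MgCl2, 0.01% Tween-20. After 60 minutes at room temperature, ATP was read by Kinase-Glo Plus luminescence end-point.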
Pol eta inh-1: inhibitors of human DNA polymerase eta; 390,000 tested, 1.2% active; recombinant Pol eta, fluorescent DNA replication assay; Potency, µM (titrated, usually from 114 µM), most hits filed as inhibitors; Q9Y253
Target sequence (Q9Y253 whole entry, looked up): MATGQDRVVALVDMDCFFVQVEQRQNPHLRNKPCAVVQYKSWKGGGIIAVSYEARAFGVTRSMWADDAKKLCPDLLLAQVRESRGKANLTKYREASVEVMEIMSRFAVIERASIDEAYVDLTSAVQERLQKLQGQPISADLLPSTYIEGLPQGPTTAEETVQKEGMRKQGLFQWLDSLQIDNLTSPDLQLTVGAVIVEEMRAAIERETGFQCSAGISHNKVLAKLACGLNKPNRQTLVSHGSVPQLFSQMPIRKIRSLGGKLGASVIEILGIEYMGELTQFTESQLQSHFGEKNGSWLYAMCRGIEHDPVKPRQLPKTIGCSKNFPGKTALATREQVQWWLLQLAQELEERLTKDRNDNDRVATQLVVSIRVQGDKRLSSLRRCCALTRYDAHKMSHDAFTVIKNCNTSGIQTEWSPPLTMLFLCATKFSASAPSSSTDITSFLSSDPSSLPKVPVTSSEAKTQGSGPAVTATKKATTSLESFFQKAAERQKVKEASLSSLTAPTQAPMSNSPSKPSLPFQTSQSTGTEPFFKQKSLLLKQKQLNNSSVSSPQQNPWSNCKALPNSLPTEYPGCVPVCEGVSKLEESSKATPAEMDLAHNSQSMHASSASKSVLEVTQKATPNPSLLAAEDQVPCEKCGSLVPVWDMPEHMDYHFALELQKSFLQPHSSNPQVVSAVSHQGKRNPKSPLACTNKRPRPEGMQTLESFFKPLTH
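Fluorescent replication assay: 50 nM final substrate added after a 15 min room-temperature compound preincubation with 10 nM enzyme. Signal taken at 0 min and again at 10 min.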
Pol iota inh: DNA polymerase iota (human) inhibition. Q9UNA4. Pol iota fluorescent replication assay, 10 min. Potency, µM (top dose mostly 115 µM), most hits filed as inhibitors. 390,000 tested, 1% active
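Pol iota at 10 nM preincubated 15 min with compounds at room temperature; reaction started with fluorescent substrate, 50 nM final. Fluorescence read kinetically at 0 and 10 min; buffer-only wells as negative control.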
Pol kappa inh-1: inhibitors of human DNA polymerase kappa; Q9UBT6; purified Pol kappa, fluorescent DNA synthesis assay, 10 min; Potency, µM (titrated, usually from 107 µM), most hits filed as inhibitors; 400,000 tested, 0.53% active
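Activity was followed as the change in fluorescence between reads at 0 and 10 min after starting the reaction with 50 nM substrate. Beforehand, 10 nM polymerase had been preincubated with compound for 15 min at room temperature.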
FEN1 inhibitor: blocks human flap endonuclease 1 | P39748 | Potency, µM (highest dose often 114 µM), most hits filed as inhibitors | Recombinant FEN1 flap cleavage, fluorescence, 15 min | AID 588795 | 390,000 tested, 0.35% active; also: nearly all actives have a fitted effect of over 65% in size
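Steps: FEN1 (10 nM) dispensed; compound added by pin tool; 15 min at room temperature; substrate added to 50 nM final; reads at 0 min and 15 min; data normalized and fitted (four-parameter Hill).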
POLB inh: blocks human DNA polymerase beta activity; P06746; Potency, µM (series often up to 114 µM), hits mostly inhibitors; 340,000 tested, 1.3% active; Pol beta primer extension/strand displacement, fluorescence kinetic
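Pol beta (10 nM) and compounds were preincubated 15 min at room temperature, then 50 nM substrate (final) started primer extension/strand displacement. Reads were taken at 0 and 10 min; concentration-response data were fitted to a four-parameter Hill equation.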
BAZ2B inh: confirmation of human BAZ2B bromodomain inhibitors. AID 588809. AlphaScreen BAZ2B / biotin-H3K14Ac peptide displacement. shares compounds with Pol kappa inh-1. Potency, µM, usual class: inhibitors. 25 tested, 100% active; calls by dose curve
AlphaScreen ctr: AlphaScreen signal interference, BAZ2B hit counter-screen. 25 tested, under 10 active. Potency, µM (titrated, usually from 57.1 µM), hits mostly inhibitors. AlphaScreen biotin-His6 peptide bead counterscreen, signal decrease. shares compounds with Pol kappa inh-1;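 active = clear concentration-dependent signal drop in the bead assay lacking the target, so a primary-screen artifact; inconclusive = weak, partial or single-dose response; inactive = no response, so a real primary hit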
PGK validate: validation of Trypanosoma brucei phosphoglycerate kinase inhibitors; shares compounds with Pol kappa inh-1; TbPGK coupled GAPDH assay, Kinase-Glo luminescence; Potency, µM (top dose mostly 57.5 µM), actives largely listed as inhibitors; 500 tested, 79% active; AID 686980; also: nearly all actives have a fitted effect of over 65% in size
Pol iota confirm: Confirm cherry-picked inhibitors of human polymerase iota | shares compounds with Pol kappa inh-1 | Pol iota primer extension, TAMRA/BHQ fluorescence | Potency, µM, most hits filed as inhibitors | 1,500 tested, 77% active
Pol kappa inh-2: Pol kappa (human) inhibition, cherry-pick confirmation; shares compounds with Pol eta inh-1; purified Pol-kappa, fluorescent strand-displacement substrate; Potency, µM, usual class: inhibitors; 920 tested, 76% active; AID 720501
Pol eta inh-2: Pol eta (human) inhibition, cherry-pick confirmation. shares compounds with Pol eta inh-1. Pol eta primer extension, TAMRA/BHQ fluorescence, 10 min. Potency, µM, actives largely listed as inhibitors. 2,600 tested, 64% active
Hits are given with their value; n = inactive; u = inconclusive; x = no result shown; [ ] = another dose, or the depositor's remark. Unless noted, calls follow the shape of the dose curve; as a rule, active = well fitted curve in the direction sought with a large enough effect; inconclusive = small, poorly fitted or top-dose-only effect, or another doubt; inactive = no such curve, though single readings can be large; an effect the other way counts as inactive or inconclusive.

SMILES	PGK inhibitor	Pol eta inh-1	Pol iota inh	Pol kappa inh-1	FEN1 inhibitor	POLB inh	others
COc1ccc(NC(=O)CN(C)C(=O)c2cc3c(s2)CCC3)cc1	u	3.16µM	7.08µM	10µM	25.1µM	x	BAZ2B inh=7.94;AlphaScreen ctr=n
O=C(NC1CC1)c1cc(-c2ccco2)nc2ccccc12	u	3.55µM	u	20µM	u	u	BAZ2B inh=10;AlphaScreen ctr=u
CN1C(=O)/C(=C/C=C/c2ccco2)C(=O)NC1=S	28.2µM	5.62µM	10µM	25.1µM	20µM	u	PGK validate=5.17µM
COCCN(Cc1cc2cc3c(cc2nc1Cl)OCO3)C(=O)c1ccc(C)cc1	n	n	n	n	n	n	BAZ2B inh=11.2;AlphaScreen ctr=u
O=C1C=C2C=CC3C[C@@]2(O1)C1CCCCN31 (stereo not given in full)	x	x	x	n[19.4 µM]	x	x
CN1CC[C@@]2(C)c3cc(O)ccc3N(C)[C@@H]12	n	u	10µM	n	u	x	Pol iota confirm=59.7;Pol eta inh-2=u
Cc1nc(N2CCCCC2)c2ccsc2n1	n	n	n	n	n	n	BAZ2B inh=10;AlphaScreen ctr=u
CC1[C@H]2Cc3ccc(O)cc3[C@]1(C)CCN2C (stereo not given in full)	n	n	n	n	n	x
Cc1ccc(CNc2cc(C)nc3nc(-c4ccc(C)cc4)nn23)cc1	n	n	u	n	n	n
O=C1NC(=O)C(=Cc2ccc(N3CCOCC3)cc2)C(=O)N1	n	n	u	n	n	n
N#CC(C#N)=NNc1ccc(S(N)(=O)=O)cc1	u	12.6µM	20µM	44.7µM	39.8µM	n	PGK validate=n;Pol kappa inh-2=u;Pol eta inh-2=67.5
CC(=O)CC(c1ccc(O)cc1)c1c(O)c2ccccc2oc1=O (stereo not given)	x	x	x	n	x	x
COc1cc2cc(C(=O)N3CC(COS(C)(=O)=O)c4ccc(O)cc43)[nH]c2c(OC)c1OC (stereo not given)	n	3.16µM	1.78µM	10µM	n	x	Pol iota confirm=4.74;Pol kappa inh-2=2.99;Pol eta inh-2=6.75
COC(=O)C1=C(C)NC(C)=C(C(=O)OC)C1c1ccccc1[N+](=O)[O-]	n	n	u	n	n	n
c1nc[n]([Sn]([CH]2CCCCC2)([CH]2CCCCC2)[CH]2CCCCC2)n1	x	x	x	n	x	x
O=C1OC(=O)C2C3CCC(O3)C12 (stereo not given)	x	n	n	u	x	n
O=c1[nH]c(=O)n(Cc2ccco2)c(O)c1/C=N/N1CCCCCC1	n	n	n	n	n	n
CCOc1ccc(NS(=O)(=O)c2ccc(Cl)c(N=Nc3c(O)[nH]c(=S)[nH]c3=O)c2)cc1Br	22.4µM	20µM	x	x	x	x	PGK validate=14.6µM
Cc1c(C(=O)Nc2ccc(Br)cc2F)oc2ccc(S(=O)(=O)N3CCCCC3)cc12	n	n	n	n	n	n
Cc1ccc(-c2nnc(C)c(N3CCCC3)n2)cc1	n	n	n	n	n	n
COc1ccc(/C=C2\C(=O)NC(=S)N(C)C2=O)cc1C	10µM	2.82µM	u	50.1µM	50.1µM	n	PGK validate=4.11µM
CC(C)c1ccc(C(c2c(O)c3ccccc3oc2=O)c2c(O)c3ccccc3oc2=O)cc1	n	22.4µM	x	x	x	x	Pol iota confirm=u;Pol kappa inh-2=37.7;Pol eta inh-2=u

Bioassay records deposited in PubChem BioAssay by National Center for Advancing Translational Sciences (NCATS).
